The nature of test [1]: ATG_E_Box_CIS: Attagene CIS-FACTORIAL HepG2 Assay for human Enhancer Box (E-box) (AID 2282936). Conditions: HepG2 E-box cis-reporter transcription, actives raise or lower the signal. The gist of the method: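 Multiplexed CIS reporter system in transiently transfected HepG2 cells measures native transcription factor activity. Reporter RNA after 24 h exposure is profiled by RT-PCR-capillary electrophoresis.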

Test [2] in a line: ATG_M_61_CIS: Attagene CIS-FACTORIAL HepG2 Assay for M61 Transcription Factor (Internal Marker) (AID 2282937). Conditions: HepG2 Attagene CIS-FACTORIAL M61 internal marker reporter; actives raise or lower the signal. The gist of the method:
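Readout: fluorescent reporter mRNA fragments resolved by capillary electrophoresis after RT-PCR. Transiently transfected human HepG2 cells carried MRTU constructs reporting endogenous TF activity; 24 h chemical exposure; gain or loss of signal fitted relative to DMSO.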

The nature of test [3]: ATG_EGR_CIS: Attagene CIS-FACTORIAL HepG2 Assay for human Early Growth Response 1 (EGR1) (AID 2282938). Conditions: HepG2 Attagene CIS-FACTORIAL EGR reporter mRNA; actives raise or lower the signal. In outline: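 Read-out: fluorescent reporter-mRNA fragments resolved by capillary electrophoresis after RT-PCR, 24 h post-dose in transiently transfected HepG2. Endogenous transcription-factor activity reported via cis-element-regulated reporter units; gain or loss fitted relative to DMSO.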

Test [4] is described as follows: ATG_Ets_CIS: Attagene CIS-FACTORIAL HepG2 Assay for human Erythroblast Transformation Specific (ETS) (AID 2282941). Conditions: HepG2 ETS cis-reporter transcription, actives raise or lower the signal. The gist of the method: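 HepG2 cells transfected with multiple cis-regulated reporter units measuring endogenous ETS-driven transcription, 24 h after dosing. Reporter mRNA quantified by RT-PCR with capillary electrophoresis; bidirectional fit relative to DMSO.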

For test [5], the target named is Hepatocyte nuclear factor 3-beta (Homo sapiens) (UniProt Q9Y261). Kind of test: ATG_FoxA2_CIS: Attagene CIS-FACTORIAL HepG2 Assay for human Forkhead box A2 (FOXA2) (AID 2282942). Conditions: HepG2 cis-reporter transcription factor activity, 24 h; actives raise or lower the signal. The gist of the method:
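Readout: fluorescent reporter transcripts resolved by capillary electrophoresis after RT-PCR. Transiently transfected HepG2, 24 h compound exposure, endogenous TF activity at cis promoter elements. Gain or loss of signal fitted relative to DMSO.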

Test [6] in a line: ATG_FoxO_CIS: Attagene CIS-FACTORIAL HepG2 Assay for human Forkhead box O (FoxO) (AID 2282943). Conditions: HepG2 Attagene cis-reporter, FoxO element, mRNA; actives raise or lower the signal. The gist of the method:
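HepG2 cells transiently transfected with cis-promoter-driven multiple reporter transcription units; 24 h after chemical dosing, reporter mRNA quantified by RT-PCR, fluorescent primer extension, HpaI digestion and capillary electrophoresis. Bidirectional fitting versus DMSO baseline.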

A short description of test [7]: ATG_GATA_CIS: Attagene CIS-FACTORIAL HepG2 Assay for human GATA Binding Protein (AID 2282944). Conditions: HepG2 GATA cis-element reporter, Attagene multiplex mRNA; actives raise or lower the signal. In outline:
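Transfected cis-reporter HepG2 cells were treated with chemicals for 24 hours. Total RNA was then converted to cDNA, amplified with reporter-specific primers and analysed by fluorescent capillary electrophoresis, using DMSO-treated wells as baseline.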

Test [8] is described as follows: ATG_GLI_CIS: Attagene CIS-FACTORIAL HepG2 Assay for human Zinc Finger Protein GLI1 (AID 2282945). Conditions: HepG2, Attagene cis-factorial reporter mRNA, GLI element; actives raise or lower the signal. In outline:
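HepG2 cells transiently transfected with cis-promoter multiplexed reporter units report endogenous transcription factor activity. After 24 h chemical exposure, reporter mRNA was quantified by RT-PCR, 6-FAM labelling, HpaI digestion and capillary electrophoresis, with bidirectional fitting against DMSO.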

Test [9] is described as follows: ATG_M_32_CIS: Attagene CIS-FACTORIAL HepG2 Assay for M32 Transcription Factor (Internal Marker) (AID 2282949).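 Also: background control marker of the multiplexed CIS panel rather than a real target.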 Conditions: HepG2 Attagene cis-factorial M32 reporter, mRNA; actives raise or lower the signal. The gist of the method: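 HepG2 cells transiently transfected with multiplexed cis-regulated reporter units, dosed 24 h. Reporter mRNA quantified by RT-PCR, 6-FAM labelling, HpaI digestion and capillary electrophoresis; bidirectional fit vs DMSO.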

The nature of test [10]: ATG_M_06_CIS: Attagene CIS-FACTORIAL HepG2 Assay for M06 Transcription Factor (Internal Marker) (AID 2282950). Conditions: HepG2 Attagene CIS-FACTORIAL M06 internal marker reporter; actives raise or lower the signal. The gist of the method: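 Cells (HepG2, transiently carrying cis-driven reporter units) receive chemical for 24 h before RNA isolation. Reporter cDNA is PCR-amplified, FAM-labelled by primer extension, HpaI-digested and sized on a capillary analyser.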

Test [11] has as its target Hypoxia-inducible factor 1-alpha (Homo sapiens) (UniProt Q16665). The experiment in a line: ATG_HIF1a_CIS: Attagene CIS-FACTORIAL HepG2 Assay for human Hypoxia Inducible Factor 1 (HIF1A) (AID 2282951). Conditions: HepG2 Attagene cis-factorial HIF1a reporter transcription; actives raise or lower the signal. In outline:
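RT-PCR/capillary electrophoresis fluorescence readout of reporter transcripts from endogenous-TF-driven cis elements in transfected HepG2 cells, 24 h exposure; activity fitted in both directions against DMSO controls.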

Test [12] deals with Hepatocyte nuclear factor 6 (Homo sapiens) (UniProt Q9UBC0). The experiment in a line: ATG_HNF6_CIS: Attagene CIS-FACTORIAL HepG2 Assay for human Hepatocyte Nuclear Factor 6 (HNF6) (AID 2282952). Conditions: HepG2 Attagene cis-factorial HNF6 reporter transcription; actives raise or lower the signal. The gist of the method:
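HepG2, transient MRTU transfection (cis promoters); 24 h chemical exposure; total RNA → oligo(dT) RT → PCR → 6-FAM labelling → HpaI cut → CE; bidirectional fit vs DMSO.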

The target of test [13] is Heat shock factor protein 1 (Homo sapiens) (UniProt Q00613). Kind of test: ATG_HSE_CIS: Attagene CIS-FACTORIAL HepG2 Assay for human Heat Shock Transcription Factor 1 (HSE) (AID 2282953). Conditions: HepG2 HSE cis-reporter, Attagene RNA transcription; actives raise or lower the signal. The gist of the method: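 Liver-derived HepG2 cells carry transiently introduced multiple reporter units governed by cis promoters. Reporter RNA measured 24 h post-dose through reverse transcription, PCR amplification, fluorescent labelling and capillary electrophoresis, normalised to DMSO.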
Sequence of Heat shock factor protein 1 (Homo sapiens) (Q00613 whole entry, looked up): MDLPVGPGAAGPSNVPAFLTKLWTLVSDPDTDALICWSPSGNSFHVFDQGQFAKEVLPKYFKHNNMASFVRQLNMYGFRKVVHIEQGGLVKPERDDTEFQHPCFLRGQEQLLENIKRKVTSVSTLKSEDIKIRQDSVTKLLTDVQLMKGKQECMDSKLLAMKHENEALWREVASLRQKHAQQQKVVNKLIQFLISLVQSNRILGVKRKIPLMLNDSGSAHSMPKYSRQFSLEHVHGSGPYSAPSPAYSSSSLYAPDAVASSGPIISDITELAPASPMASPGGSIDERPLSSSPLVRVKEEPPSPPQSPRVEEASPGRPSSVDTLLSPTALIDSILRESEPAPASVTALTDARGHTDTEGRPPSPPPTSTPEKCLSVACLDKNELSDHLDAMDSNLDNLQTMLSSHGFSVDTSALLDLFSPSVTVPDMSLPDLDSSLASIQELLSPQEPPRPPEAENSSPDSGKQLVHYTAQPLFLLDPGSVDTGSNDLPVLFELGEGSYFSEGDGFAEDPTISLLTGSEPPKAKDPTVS

Test [14] in a line: ATG_MRE_CIS: Attagene CIS-FACTORIAL HepG2 Assay for human Metal Responsive Element (MRE) (AID 2282954). Conditions: HepG2 MRE cis-reporter transcription, Attagene multiplex; actives raise or lower the signal. The gist of the method:
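Step one: transfect HepG2 with cis-regulated reporter units. Step two: dose 24 h. Step three: isolate RNA, RT-PCR, 6-FAM label, HpaI digest, capillary electrophoresis. Fit bidirectionally to DMSO.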

A short description of test [15]: ATG_PBREM_CIS: Attagene CIS-FACTORIAL HepG2 Assay for human Phenobarbital-responsive Enhancer Module (PBREM) (AID 2282955). Conditions: HepG2 PBREM cis-reporter, Attagene multiplexed transcription; actives raise or lower the signal. In outline: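 Reporter mRNA read by RT-PCR, 6-FAM primer extension, HpaI digestion and capillary electrophoresis. Transfected HepG2 cells, 24 h compound exposure. Gain or loss of signal fitted bidirectionally relative to DMSO baseline.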

The nature of test [16]: ATG_ERE_CIS: Attagene CIS-FACTORIAL HepG2 Assay for Estrogen Response Element (ERE) (AID 2282940). Conditions: HepG2 ERE cis-reporter, Attagene RNA transcript; actives raise or lower the signal. The gist of the method:
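Human liver cells (HepG2) bearing transiently transfected, promoter-regulated reporter units were exposed 24 h. Reporter mRNA induction was detected by capillary electrophoresis of labelled RT-PCR products and fitted bidirectionally to DMSO.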

Test [17] in a line: ATG_ISRE_CIS: Attagene CIS-FACTORIAL HepG2 Assay for human Interferon Regulatory Factor 1 (IRF1) binding to an Interferon-Stimulated Response Element (ISRE) (AID 2282948). Conditions: HepG2 ISRE cis-reporter (Attagene), mRNA transcription readout; actives raise or lower the signal. In outline:
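Transiently transfected HepG2 cells carrying cis-element reporter units, dosed 24 hours. Reporter mRNA quantified by RT-PCR, fluorescent primer extension, HpaI digestion and capillary electrophoresis. Bidirectional fitting relative to DMSO.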

Test [18] in a line: ATG_GRE_CIS: Attagene CIS-FACTORIAL HepG2 Assay for human Glucocorticoid Response Elements (GRE) (AID 2282947). Conditions: HepG2 GRE cis-reporter, Attagene multiplex mRNA; actives raise or lower the signal. The gist of the method:
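Following 24 h chemical exposure of transiently transfected HepG2 cells, total RNA was reverse-transcribed and reporter cDNA amplified, fluorescently labelled and sized by capillary electrophoresis. Signal gain or loss was fitted relative to DMSO vehicle.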

The target in test [19] is Bile acid receptor (Homo sapiens) (UniProt Q96RI1). The experiment in a line: ATG_IR1_CIS: Attagene CIS-FACTORIAL HepG2 Assay for human Nuclear Receptor Subfamily 1 Group H Member 4 (NR1H4), IR1 submotif (AID 2282946). Conditions: IR1 reporter transcription, actives raise or lower the signal. In outline: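 Transient MRTU transfection, HepG2; 24 h dosing; RNA → RT-PCR → 6-FAM primer extension → HpaI digest → capillary electrophoresis fluorescence. Gain/loss of signal fitted relative to DMSO.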
Sequence of Bile acid receptor (Homo sapiens) (Q96RI1 whole entry, looked up): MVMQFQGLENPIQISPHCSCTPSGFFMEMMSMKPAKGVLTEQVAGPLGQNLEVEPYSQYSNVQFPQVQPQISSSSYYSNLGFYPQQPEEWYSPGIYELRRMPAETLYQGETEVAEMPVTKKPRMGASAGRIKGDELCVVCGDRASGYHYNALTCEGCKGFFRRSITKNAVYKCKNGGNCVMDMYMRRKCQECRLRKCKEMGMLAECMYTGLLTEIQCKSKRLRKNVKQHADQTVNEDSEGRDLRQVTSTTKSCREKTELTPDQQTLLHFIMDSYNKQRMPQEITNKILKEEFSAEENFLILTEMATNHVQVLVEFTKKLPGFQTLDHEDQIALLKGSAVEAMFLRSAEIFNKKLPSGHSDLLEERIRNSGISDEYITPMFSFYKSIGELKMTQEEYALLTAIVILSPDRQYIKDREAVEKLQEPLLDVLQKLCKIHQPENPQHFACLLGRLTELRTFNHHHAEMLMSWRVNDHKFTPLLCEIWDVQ

The source made the active and inactive calls. The calls were made as follows: active = hit-call score of the fitted dose curve at least 0.9, where 1 is the maximum; inactive = score below 0.9.

Sequence of Hepatocyte nuclear factor 3-beta (Homo sapiens) (Q9Y261 whole entry, looked up): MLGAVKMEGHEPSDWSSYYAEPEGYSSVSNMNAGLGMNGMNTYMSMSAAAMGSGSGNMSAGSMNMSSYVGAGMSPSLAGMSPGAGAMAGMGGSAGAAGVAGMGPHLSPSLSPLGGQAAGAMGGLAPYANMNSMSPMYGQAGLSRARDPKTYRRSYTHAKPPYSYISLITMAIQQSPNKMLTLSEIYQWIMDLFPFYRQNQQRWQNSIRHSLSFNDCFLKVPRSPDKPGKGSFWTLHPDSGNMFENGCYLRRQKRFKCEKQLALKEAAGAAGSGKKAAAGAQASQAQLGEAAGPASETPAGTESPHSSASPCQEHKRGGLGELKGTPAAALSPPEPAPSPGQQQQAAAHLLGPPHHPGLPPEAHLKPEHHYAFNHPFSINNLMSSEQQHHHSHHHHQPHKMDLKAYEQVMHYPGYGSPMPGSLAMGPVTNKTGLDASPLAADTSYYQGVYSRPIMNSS
Sequence of Hypoxia-inducible factor 1-alpha (Homo sapiens) (Q16665 whole entry, looked up): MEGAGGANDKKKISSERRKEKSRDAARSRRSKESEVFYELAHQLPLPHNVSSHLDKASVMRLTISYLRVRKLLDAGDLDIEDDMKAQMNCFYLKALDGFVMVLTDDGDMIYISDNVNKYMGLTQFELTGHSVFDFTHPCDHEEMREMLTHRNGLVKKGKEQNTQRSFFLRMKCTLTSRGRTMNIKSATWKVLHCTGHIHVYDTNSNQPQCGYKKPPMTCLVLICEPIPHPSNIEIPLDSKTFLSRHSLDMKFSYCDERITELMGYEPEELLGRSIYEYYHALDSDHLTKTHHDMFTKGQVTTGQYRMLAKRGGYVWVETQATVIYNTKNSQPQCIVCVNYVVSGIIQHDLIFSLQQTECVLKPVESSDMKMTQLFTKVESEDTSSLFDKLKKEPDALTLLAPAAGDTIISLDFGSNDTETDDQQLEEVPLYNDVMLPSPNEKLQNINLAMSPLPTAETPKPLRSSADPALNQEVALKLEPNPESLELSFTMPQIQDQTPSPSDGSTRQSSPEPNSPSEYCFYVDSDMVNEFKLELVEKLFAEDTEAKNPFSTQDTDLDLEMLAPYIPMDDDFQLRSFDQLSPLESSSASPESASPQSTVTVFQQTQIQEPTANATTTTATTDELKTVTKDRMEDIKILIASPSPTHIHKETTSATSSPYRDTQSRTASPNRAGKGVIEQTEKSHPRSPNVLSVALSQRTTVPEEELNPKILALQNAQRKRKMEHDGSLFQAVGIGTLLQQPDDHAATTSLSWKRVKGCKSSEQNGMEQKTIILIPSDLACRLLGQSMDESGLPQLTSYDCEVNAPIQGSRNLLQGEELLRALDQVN
Sequence of Hepatocyte nuclear factor 6 (Homo sapiens) (Q9UBC0 whole entry, looked up): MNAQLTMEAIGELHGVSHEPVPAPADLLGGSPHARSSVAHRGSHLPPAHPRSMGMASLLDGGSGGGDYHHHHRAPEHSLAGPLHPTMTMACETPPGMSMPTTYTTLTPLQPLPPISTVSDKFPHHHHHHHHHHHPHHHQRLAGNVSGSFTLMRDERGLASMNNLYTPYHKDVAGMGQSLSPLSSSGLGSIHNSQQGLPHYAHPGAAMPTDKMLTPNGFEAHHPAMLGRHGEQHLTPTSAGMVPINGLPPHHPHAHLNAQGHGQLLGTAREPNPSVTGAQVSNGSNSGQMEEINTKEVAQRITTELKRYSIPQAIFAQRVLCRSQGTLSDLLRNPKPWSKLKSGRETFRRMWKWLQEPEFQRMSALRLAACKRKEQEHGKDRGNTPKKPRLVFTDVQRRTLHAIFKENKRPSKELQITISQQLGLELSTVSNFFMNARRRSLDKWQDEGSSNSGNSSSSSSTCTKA

On to `CC(C)CCCCCCOC(=O)c1ccc(C(=O)OCCCCCCC(C)C)c(C(=O)OCCCCCCC(C)C)c1`, for which the outcome in test [1], in test [2], in [3], in test [4], in test [5] and in test [6] was inactive. Besides, the result in [7], in test [8], in test [9], in test [10], in [11] and in test [12] was inactive. Besides, the call in [13], in [14] and in test [15] was inactive.
Regarding `CC(C)CCO`, the outcome in test [1], in test [2], in test [3], in test [16], in test [4] and in test [5] was inactive. The compound was called inactive in test [6], in [7], in test [8], in test [17], in test [9] and in [10]. The outcome in test [11], in test [12], in [13] and in [14] was inactive.
Consider `CC(C)CC(C)(O)C#CC(C)(O)CC(C)C` (stereo not given), for which the result in test [1], in test [2], in test [3], in [4], in test [5] and in test [6] was inactive. The compound was called inactive in test [7], in test [8], in [18], in [17], in test [9] and in test [10]. Also, the compound was classed as inactive in test [11], in test [12], in test [13], in test [14] and in test [15].
On to `C1N2CN3CN1CN(C2)C3`, for which the result in test [1], in test [2], in test [3], in test [4], in test [5] and in test [6] was inactive. Moreover, the compound was called inactive in [7], in test [8], in [19], in test [17], in test [9] and in [11]. For the same compound, the result in test [12], in test [13], in test [14] and in test [15] was inactive.
On to `C[C@](N)(Cc1ccc(O)c(O)c1)C(=O)O`, for which the outcome in test [1], in [2], in test [3], in [4], in test [5] and in test [6] was inactive. Also, the outcome in [7], in test [8], in test [9], in test [11], in test [12] and in test [13] was inactive. The result in test [14] and in [15] was inactive.
As for `C=CCCCCCCCCC(=O)O`, the outcome in test [1], in test [2], in test [3], in test [16], in test [4] and in [5] was inactive. In addition, the call in test [6], in [7], in [8], in test [18], in [9] and in test [11] was inactive. Besides, the result in test [12], in [13] and in test [14] was inactive.
By AC50 is commonly meant the concentration at which the activity in the assay is half-maximal. As for `Fc1ccccc1[C@@H](F)COC1CCC(Nc2ncnc3[nH]ncc23)CC1` (stereo not given in full), the AC50 in [1] was 177 µM (active); in test [3], 5.72 µM (active); in [11], 2.96 µM (active); in [13] it was 157 µM (active); in test [14], 103 µM (active); in [15] it was 26.2 µM (active). The call in test [2], in [4], in test [5], in test [6], in [7] and in test [8] was inactive. Besides, the outcome in test [19], in [18], in [9] and in [12] was inactive.
As to `CCCCCCc1ccc(O)cc1O`, the outcome in [1], in test [2], in [4], in test [5], in test [6] and in test [7] was inactive. Also, the result in test [8], in test [18], in [9], in test [10], in test [12] and in test [13] was inactive. Also, the outcome in test [15] was inactive. The AC50 in [3] was 52.7 µM (active); in [11], 50.7 µM (active); in [14], 54.1 µM (active).

The values above are taken from PubChem BioAssay (EPA / NIEHS).
